{
  "source": "the supplement of paper PMC10681739",
  "data": [
    {"molecular_target": "T1, ETS1 (UniProt P14921)", "T1 sequence": "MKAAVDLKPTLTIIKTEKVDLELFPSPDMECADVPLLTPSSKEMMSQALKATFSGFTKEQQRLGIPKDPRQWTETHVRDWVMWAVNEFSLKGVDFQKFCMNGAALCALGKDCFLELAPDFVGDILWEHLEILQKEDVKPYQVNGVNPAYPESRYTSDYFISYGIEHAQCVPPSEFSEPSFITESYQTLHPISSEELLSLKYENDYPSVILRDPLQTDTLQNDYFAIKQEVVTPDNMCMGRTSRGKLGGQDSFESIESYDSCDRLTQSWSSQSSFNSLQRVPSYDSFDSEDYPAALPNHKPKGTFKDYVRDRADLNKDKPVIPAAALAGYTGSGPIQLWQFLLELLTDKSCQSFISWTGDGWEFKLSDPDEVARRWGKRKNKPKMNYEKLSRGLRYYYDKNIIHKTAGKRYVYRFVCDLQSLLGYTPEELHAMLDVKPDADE", "test": "ETS1 binding intensity (PBM fluorescence) in presence of RUNX1, normalised to ETS1-only experiment (arbitrary fluorescence units); higher = stronger binding", "settings": "ETS1 concentration 1 nM; RUNX1 concentration 25 nM", "values": [
      {"sequence": "CCGGCAGGAAGTTAGCATGGGCGGACCACACGGGGG", "ETS1 binding intensity": 1530},
      {"sequence": "TGCCTCACCTCACATCCGTTTGTGGCTGCCGAGTGC", "ETS1 binding intensity": 1310},
      {"sequence": "CGGTTCCGGCGCCTGAAGTTTTAGCTGCGGTGGCGG", "ETS1 binding intensity": 676},
      {"sequence": "GTGGGGCGGGCTTCCGGCGCTCCCACCGCGAGCCGA", "ETS1 binding intensity": 1050},
      {"sequence": "TGTCTTCAGGAAGTGTAGCAGGTGTTGAGGTCAAGC", "ETS1 binding intensity": 998},
      {"sequence": "CTGCTTCCGGCCCCGGGGTTCGCTACCCCACAATCC", "ETS1 binding intensity": 1240},
      {"sequence": "TTTAGACACCGCTTCCTGCCACAAGCCCAAGACTTA", "ETS1 binding intensity": 839},
      {"sequence": "CCCGTTCTCCGGAAGTGCGCGGGTTGGAGCTGAAGC", "ETS1 binding intensity": 5690},
      {"sequence": "TCCAGTGCCGCCGCCGGAAAACCGCAGCGGCGGCGG", "ETS1 binding intensity": 4530},
      {"sequence": "GCGCAAGGATCCGGTTTGTTGTGGTGTGGGGAGGGG", "ETS1 binding intensity": 503},
      {"sequence": "AAAATTAAAGCAGGAAGTAATCAACCACATCAAATG", "ETS1 binding intensity": 9610},
      {"sequence": "TCGGAGACGGCGAAAGGAAACCGCAAGGAGGCCACC", "ETS1 binding intensity": 2820},
      {"sequence": "CTTTCGGGGGCGGAAGTTGCGGTGCATTGTAGGTTC", "ETS1 binding intensity": 20000},
      {"sequence": "GGCTCGGCAAACATCCGGCTCCGCGGTGGAACGGGA", "ETS1 binding intensity": 1910},
      {"sequence": "CAGCACGCAGGAAGCACATGTGGTGGGGCTCTTCCA", "ETS1 binding intensity": 759},
      {"sequence": "TCTCTTCCTGTGATGGAAATACATTGAGGTTTGCGA", "ETS1 binding intensity": 743},
      {"sequence": "GGGTCCTTCCGGGTTTTGTGTCGAATCTGCGGCGGC", "ETS1 binding intensity": 395},
      {"sequence": "GTAAATAAAGAGGAAGTCCCTATGCGGGGGATGGGG", "ETS1 binding intensity": 2060},
      {"sequence": "GGTTGTAAGTTCACAGGATGTGGTGTGTCCCTGTGG", "ETS1 binding intensity": 6360},
      {"sequence": "CTTCACTATGCATCCTGTACTGCAACCACACCAAAC", "ETS1 binding intensity": 793},
      {"sequence": "TGCGAGCACCCGGAAGCCGCTTGCGGGCTCCCGGAG", "ETS1 binding intensity": 5620},
      {"sequence": "TGGCTGTGTCCCGGAAGTGGTCATAAGCTGGGTCCC", "ETS1 binding intensity": 9830},
      {"sequence": "AGTTGTGTTTTAGGATGTGGTCAAAGCCCAACAGAG", "ETS1 binding intensity": 2150},
      {"sequence": "CCCTCATCTTCCTGCTTCAGGCAGCTGTGGTTTACC", "ETS1 binding intensity": 1550},
      {"sequence": "TGTCTCTGCCGCCGGAAACCGCGCCGTAGATCATGC", "ETS1 binding intensity": 7800},
      {"sequence": "ATGGGTACAGGATTTCCTTTTGTGGTGATGAAAATG", "ETS1 binding intensity": 1030},
      {"sequence": "GTTGAGTAGTGACAGGAAGTGACCGCAAGGGGGCGC", "ETS1 binding intensity": 44800},
      {"sequence": "ATAGAAACTACAGGAAATACTGTGGTCAGGTTTTGA", "ETS1 binding intensity": 9500},
      {"sequence": "GCTCGGAAATACCAATATTGGGCTGTGGTATTTGAA", "ETS1 binding intensity": 626},
      {"sequence": "GCTCTGCAGGATGTGGCTGTGACCGCAGTGAGGAGC", "ETS1 binding intensity": 11800},
      {"sequence": "TCAATAAGACAGGATGTTCTCCAACCGCATTAAGCT", "ETS1 binding intensity": 22100},
      {"sequence": "AGCTTGCTTCCTGTCCCCAAAACCCACAGCACACGG", "ETS1 binding intensity": 1120},
      {"sequence": "GGGCGGAAGTGCGTCACTATGTCCGACCCGCAGTGC", "ETS1 binding intensity": 2050},
      {"sequence": "ACCTCTCTCACTTCCTACCAGAGAACCACAGCCAAG", "ETS1 binding intensity": 404},
      {"sequence": "AACCCGGAAGTGGACACGGAGCTCGGCTGCGGCTCC", "ETS1 binding intensity": 2240},
      {"sequence": "TCAGGGGAGCGAGCAGGAAGTGGTAAGATTTGATAG", "ETS1 binding intensity": 7210},
      {"sequence": "AAACAGGAAATCACAGCAGCGTTGCGGAGTGGAGCA", "ETS1 binding intensity": 1110},
      {"sequence": "CAGCGGCCGTCGCGGGAAGTGCGGTCGCCGCGGCCA", "ETS1 binding intensity": 1120},
      {"sequence": "GGTGACACGGCCGGCTTCCTGCCGCAGAGCTCCTGG", "ETS1 binding intensity": 639}
    ]}
  ]
}
